Among the data in PubChem BioAssay (NCATS) are Potency and activity change, negative = inhibition values, retold here.

For assay [1], the system named is Zika virus NS2B-NS3 protease (unlinked complex). Description: Primary screen GU Rhodamine qHTS for Zika virus inhibitors: Unlinked NS2B-NS3 protease assay (AID 1347159). Note: nearly all actives have a fitted effect of over 60% in size. The settings on record: Recombinant ZIKV NS2B-NS3 protease, Rhodamine110 substrate fluorescence; series mostly up to 107 µM. Summed up: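 Percent inhibition derives from the 15-min fluorescence change (ex 480, em 540 nm), normalized to no-enzyme and no-inhibitor wells. Reactions contained 25 nM NS2B-NS3 complex and 1.5 microM substrate in 10 mM Tris-HCl pH 8.0.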

The subject of assay [2] is Zika virus NS2B-NS3 protease (linked construct). Description: Primary screen NINDS Rhodamine qHTS for Zika virus inhibitors (AID 1347160). Note: nearly all actives have a fitted effect of over 55% in size. The settings on record: purified NS2B-NS3 protease, Rhodamine110 substrate fluorescence; series mostly up to 57.1 µM. Summed up: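 In 10 mM Tris-HCl pH 8.0 containing 0.01% Tween 20, linked NS2B-NS3 protease (25 nM final) is exposed to test compounds for 15 min. Cleavage of 1.5 microM Rhodamine110 substrate is tracked by fluorescence over 15 min.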

Inconclusive results are not listed. A number with no mark means an inactive call. Active and inactive are the calls of the source. Calls come from the whole dose curve; as a rule, active = well fitted inhibition curve with a large enough effect; inconclusive = small, poorly fitted or top-dose-only effect; inactive = no such curve, though single readings can be large or run the other way.
% is set by controls: 0 for no effect and ±100 for the full control effect.

Turning to `FC(F)(F)c1ccc(Nc2nc(-c3c(C(F)(F)F)nc4ccccn34)cs2)cc1`, the Potency result in assay [1] and in assay [2] was “inactive” in each case.

Turning to `O=C(COc1cccc2c(=O)[nH]ccc12)c1ccccc1`, the Potency entry in assay [1] and in assay [2] was “inactive” throughout.

Turning to `CC(=O)CC1CCC(C(C)C(=O)OCC(O)CO)O1` (stereo not drawn), the Potency result in assay [1] and in assay [2] was “inactive” each time.

As to `CNC(=O)c1ccccc1Nc1cc(Nc2ccc(N3CCOCC3)cc2OC)ncc1C(F)(F)F`, the Potency entry in assay [1] and in assay [2] was “inactive” throughout.

For `CCOc1ccc(NC(=S)N2CCC(C(O)(c3ccccc3)c3ccccc3)CC2)cc1`, the Potency entry in assay [1] and in assay [2] was “inactive” each time.

As to `COc1cc2c(cc1OC)CC(=O)N(CCCNC[C@H]1Cc3cc(OC)c(OC)cc31)CC2`, the Potency result in assay [1] and in assay [2] was “inactive” in each case.

For `COC1CC(O[C@H]2CC[C@@]3(C)C(CCC4C3[C@H](OC(C)=O)[C@@H](OC(=O)/C=C/c3ccccc3)[C@]3(C)C(C(C)=O)CC[C@]43O)C2)OC(C)C1OC1CC(OC)C(OC2CC(OC)C(OC3OC(C)C(OC4OC(CO)C(O)C(O)C4O)C(OC)C3O)C(C)O2)C(C)O1` (stereo partly drawn), the activity change, negative = inhibition in assay [1] is -9.68% [at 19.1 µM]; in assay [2], 20.6% [at 10.7 µM].

Consider `C/C=C1\[C@H](OC2OC(COC3OC(CO)C(O)C(O)C3O)C(O)C(O)C2O)OC=C(C(=O)OC)[C@H]1CC(=O)OCCc1ccc(O)cc1` (stereo partly drawn), for which the Potency entry in assay [1] and in assay [2] was “inactive” in each case.

As for `C[C@]1(CO)CCC[C@]2(C)C3=C(CCC12)COC3` (stereo partly drawn), the Potency entry in assay [1] and in assay [2] was “inactive” each time.

Take `CNCc1ccc(-c2cc(-c3nc(-c4ccc(S(=O)(=O)C(C)C)cc4)cnc3N)on2)cc1`: the Potency entry in assay [1] and in assay [2] was “inactive” in each case.

For `CN(CCc1ccc(Nc2ncc(-c3cccnc3)s2)cc1)Cc1ccccc1`, the Potency entry in assay [1] and in assay [2] was “inactive” in each case.

As to `COc1cc2c(cc1O)CC[C@H]1[C@@H]2CC[C@]2(C)[C@H](O)CC[C@@H]12`, the Potency entry in assay [1] and in assay [2] was “inactive” in each case.

With `COc1cc(C)c(C(=O)O[C@H]2[C@@H](OC(C)=O)[C@H](n3ccc(=O)[nH]c3=O)O[C@@H]2CO)c(OC)c1`, the Potency result in assay [1] and in assay [2] was “inactive” in each case.

With `C=C1CCCC2(C)CC3(OC)OC(=O)C(C)=C3CC12` (stereo not drawn), the Potency result in assay [1] and in assay [2] was “inactive” each time.

Regarding `C=CC(C)(C)C12C=C(OC)C(=O)N3C(C(C)C)C(=O)NC31N(OC)c1ccccc12` (stereo not drawn), the Potency entry in assay [1] and in assay [2] was “inactive” in each case.

Turning to `CC(C)C(NC(=O)c1ccc2ccccc2n1)C(=O)NC(CC(=O)O)C(=O)COc1c(F)cccc1F` (stereo not drawn), the Potency result in assay [1] and in assay [2] was “inactive” throughout.

For the compound `Cc1oc2ccccc2c1CNC(=O)NCc1cccs1`, the Potency entry in assay [1] and in assay [2] was “inactive” throughout.

As to `O=C(NCC(O)CO)c1ccncc1Nc1ccc(I)cc1F` (stereo not drawn), the Potency result in assay [1] and in assay [2] was “inactive” each time.

In the case of `CC(=O)c1ccc2c(c1)C(O)C(C(C)(C)O)O2` (stereo not drawn), the Potency result in assay [1] and in assay [2] was “inactive” in each case.

Consider `C/C=C/c1cc(OC)c2c(c1)[C@@H](C)[C@@H](c1ccc(O)c(OC)c1)O2`, for which the Potency result in assay [1] and in assay [2] was “inactive” in each case.

`C[C@H](O)[C@H](O)/C=C/c1cccc(O)c1CO`: the Potency result in assay [1] and in assay [2] was “inactive” each time.

`CO[C@H]1C[C@@H]2CC[C@@H](C)[C@@](O)(O2)C(=O)C(=O)N2CCCC[C@H]2C(=O)O[C@H]([C@H](C)C[C@H]2CC[C@@H](OP(C)(C)=O)[C@H](OC)C2)CC(=O)[C@H](C)/C=C(\C)[C@@H](O)[C@@H](OC)C(=O)[C@H](C)C[C@H](C)/C=C/C=C/C=C/1C`: the Potency result in assay [1] and in assay [2] was “inactive” each time.

As for `COc1cc2ncnc(Nc3ccc(F)c(Cl)c3)c2cc1NC(=O)/C=C/CN1CCCCC1`, the Potency result in assay [1] and in assay [2] was “inactive” each time.

As to `OC/C=C/c1ccc(O[C@@H]2O[C@H](CO)[C@@H](O)[C@H](O)[C@H]2O)cc1`, the Potency entry in assay [1] and in assay [2] was “inactive” each time.

Turning to `NCCCNc1ccc(Nc2nccc(Nc3cc(C4CC4)[nH]n3)n2)cc1`, the Potency result in assay [1] and in assay [2] was “inactive” throughout.

In the case of `CCC(C)C(=O)OC1CC(C)C=C2C=CC(C)C(CCC(O)CC(O)CC(=O)O)C21` (stereo not drawn), the Potency entry in assay [1] and in assay [2] was “inactive” throughout.

As for `CC1(C)CC[C@]2(C(=O)O)CC[C@]3(C)C(=CCC4[C@@]5(C)CC[C@H](O[C@@H]6O[C@H](C(=O)O)[C@@H](O[C@@H]7OC[C@@H](O)[C@H](O)[C@H]7O)[C@H](O)[C@H]6O)C(C)(C)C5CC[C@]43C)C2C1O` (stereo partly drawn), the Potency entry in assay [1] and in assay [2] was “inactive” throughout.

Regarding `Cc1ccc(S(=O)(=O)Cc2nc(-c3ccc(C(=O)NCc4cccnc4)cc3)oc2C)cc1`, the Potency result in assay [1] and in assay [2] was “inactive” throughout.

For `C=C[C@H]1[C@H](O[C@@H]2O[C@H](CO)[C@@H](O)[C@H](O)[C@H]2O)OC=C(C(=O)OC)[C@H]1C/C=C(/C=O)[C@@H]1C(C(=O)OC)=CO[C@@H](O[C@@H]2O[C@H](CO)[C@@H](O)[C@H](O)[C@H]2O)[C@@H]1C=C`, the Potency entry in assay [1] and in assay [2] was “inactive” each time.
